esBAF inh: SWI/SNF esBAF complex inhibition; mouse ES cells, Bmi1-luciferase knock-in reporter, 24 h; 100% = twice the neutral-well signal; reporter increase, % at 12.5 µM; actives 2% (n = 350,000); AID 602393; in the data active = activation above about 40%;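 also: 0% = median of the plate's neutral control wells and 100% = double that signal; a rise in the Bmi1 reporter signal indicates esBAF inhibition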
MITF TRPM1 HTS: MITF TRPM1 promoter activation in melanoma cells; activation, % at 12.5 µM; actives 0.75% (n = 300,000); AID 588334; SK-MEL-5 TRPM1-promoter luciferase, 24 h; % of positive control, neutral wells = 0;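 active = mean activation of at least 80% with every replicate also reaching 80%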;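 also: 0% = neutral control wells and 100% = parthenolide positive control wells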
MLL AF4-AF9 inh: MLL-AF4/AF9 protein interaction inhibition | AlphaScreen, biotin-AF4 peptide binding to FLAG-AF9 | AID 651704 | actives 0.47% (n = 350,000) | P42568 | inhibition, % at 10 µM;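 active = every replicate reaching a set inhibition limit, whatever the replicate mean, cut at about 25% in these data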;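 also: 0% = plate neutral control median and 100% = total signal loss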
rRNA inh HTS: selective bacterial rRNA inhibition in E. coli. E. coli WT GFP vs humanized-ribosome RFP mutants, fluorescence, 24 h; active compounds read low; DMSO median 0, no signal -100. GFP signal change (wild-type ribosome), % (test concentration not listed). actives 1.6% (n = 350,000);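 active = significant combined selectivity score with lowered wild-type GFP, culture density cut under 30%, mutant RFP and density less affected; inactive = any of these conditions unmet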
Wnt bcat act: activators of Wnt/beta-catenin signaling; Wnt/beta-catenin reporter cell assay, activator, plate reader; activation, % at 9.35 µM; actives 1.2% (n = 300,000); in the data active = activation above about 30%, passing the limit was not always enough;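 also: 0% = neutral control wells and 100% = positive control wells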
The depositor's hits bear a star; x = no result shown. A selection: hits, their analogues and other compounds. The true share with any hit is near 3.7%.

SMILES	esBAF inh	MITF TRPM1 HTS	MLL AF4-AF9 inh	rRNA inh HTS	Wnt bcat act
Cc1noc(C)c1COC(=O)c1cc(C)n(-c2ccccc2)c1C	80.3*	x	x	x	x
O=C(c1ccco1)N1CCN(Cc2ccccc2F)CC1	8.3	-2.8	-0.6	-0.7	-2.0
C[C@H](CO)N1C[C@H](C)[C@H](CN(C)S(=O)(=O)c2cn(C)cn2)Oc2ccc(NC(=O)C3CCCCC3)cc2CC1=O	0.2	x	-2.0	3.4	x
CCOC(=O)CC(=O)CSc1nc2c(cc1C#N)CCCCC2	51.9*	x	x	x	x
CCC(=O)N(Cc1ccco1)Cc1cc2cccc(C)c2n2nnnc12	x	-1.5	-2.2	24.8	46.2*
N/C(=N\OC(=O)c1ccc2c(c1)OCO2)c1ccncc1	31.0	55.0	-24.6	1.0	55.1*
CCOc1ccc(-c2c(C(=O)N/N=C/c3ccccc3)nnn2-c2nonc2N)cc1	0.8	x	3.0	11.2	33.5*
Cc1nc2ccc(C(=O)Nc3ccc(N(C)C)cc3)cc2s1	x	0.1	-10.8	-1.3	0.3
COc1cccc(Nc2nc(C(N)CC(C)C)cs2)n1 (stereo not drawn)	-1.5	x	11.1	-9.6	0.1
Cc1cccn2c(=O)c(/C=N/O)c(N3CCOCC3)nc12	x	-1.8	0.5	12.1	-0.6
CC(C)(C)NC(=S)NNC(=O)c1ccc2ncccc2c1	56.6*	73.1	-8.0	-3.6	11.2
CCCCCCCNC(=O)C1(CC2CC(c3ccccc3)=NO2)CCN(C(=O)c2ccccc2)CC1 (stereo not drawn)	11.4	-6.8	8.8	-11.3	-1.2

Source: PubChem BioAssay
